Experimental data from PubChem BioAssay AID1851 (National Center for Advancing Translational Sciences (NCATS), 2009).
About 2,600 (16%) of roughly 16,000 compounds were called active. About 20% were inconclusive and are not listed. The list is a sample of the results. Unmarked numbers belong to inactive results. The call rests on the fitted dose curve; in most records, active means well fitted curve in the direction sought with a large enough effect; inconclusive means small, poorly fitted or top-dose-only effect, or effect the other way; inactive means no such curve, though single readings can be large or run the other way. Peptide text beside a SMILES is read from it. * marks the point of attachment. PhAc = O=C(Cc1ccccc1)*; OBn = c1ccc(CO*)cc1

Molecular target: Cytochrome P450 2D6 (Homo sapiens) (UniProt P10635)
Sequence (P10635 whole entry, looked up): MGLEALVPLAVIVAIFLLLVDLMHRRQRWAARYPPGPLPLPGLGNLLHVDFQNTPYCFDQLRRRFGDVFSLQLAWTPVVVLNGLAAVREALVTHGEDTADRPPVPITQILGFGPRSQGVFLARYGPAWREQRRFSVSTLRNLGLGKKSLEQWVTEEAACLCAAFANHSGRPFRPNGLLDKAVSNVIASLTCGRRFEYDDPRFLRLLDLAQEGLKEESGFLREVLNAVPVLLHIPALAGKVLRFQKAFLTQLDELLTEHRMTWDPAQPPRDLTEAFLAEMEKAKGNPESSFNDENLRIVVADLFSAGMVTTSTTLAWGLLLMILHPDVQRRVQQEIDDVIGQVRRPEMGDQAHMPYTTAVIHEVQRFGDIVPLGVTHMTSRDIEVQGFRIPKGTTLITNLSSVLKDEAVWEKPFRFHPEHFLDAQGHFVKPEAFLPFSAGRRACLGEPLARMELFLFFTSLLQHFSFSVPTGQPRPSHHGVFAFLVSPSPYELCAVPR
Assay: Cytochrome panel assay with activity outcomes
Details: recombinant CYP, pro-luciferin dealkylation, luminescence, p450-cyp2d6; series mostly up to 57.1 µM; activity, negative = inhibition: at the top concentration
On the % scale 0 is the no-effect control and ±100 the full control effect.

Row | SMILES | activity, negative = inhibition | AC50
1 | COC(=O)c1sc2ccccc2c1-n1cccc1C(=O)C(=O)Nc1ccc(Cl)cc1 | 33.3% | 
2 | O=c1ccc(NS(=O)(=O)c2ccccc2)cn1Cc1ccc(Cl)c(Cl)c1 |  | 14.1 µM (active)
3 | CN(c1ccc(C(=O)NCC2CCCO2)cc1)S(=O)(=O)c1ccccc1 (stereo not given) | -3.97% | 
4 | Cc1ccc(-c2nnc(N(C)C(=O)c3cccnc3)s2)cc1 | -8.87% | 
5 | CC(C)CN1CCC2(CC1)CCN(C(=O)c1ccncc1)CC2 |  | 3.98 µM (active)
6 | COC(=O)[C@@]1(Cc2ccc(F)cc2)[C@H]2c3cc(C(=O)N4CCCC4)n(CCCNc4ncc(C(F)(F)F)cc4Cl)c3C[C@H]2CN1C(=O)c1ccccc1 | 3.6% | 
7 | COc1cccc(-c2noc(Cn3nc(C)c([N+](=O)[O-])c3C)n2)c1 | -13.8% | 
8 | COC(=O)c1sc2ncccc2c1OCc1c(Cl)cccc1Cl | -22.2% | 
9 | C/C(=C/C(=O)NCc1ccccc1)C(=O)O | -22.1% | 
10 | O=C(CNC(=O)Cc1ccccc1)NCC(=O)OCc1ccccc1 (PhAc-Gly-Gly-OBn) | -13.3% | 
11 | CC(=O)c1c(O)cc(=O)n(-c2ccccc2)c1-c1cccc2ccccc12 | -2.04% | 
12 | CO[C@@H]1COC(=O)C/C=C\[C@@H](C)[C@@H]2C=C[C@H](O)[C@@H](COC(=O)CCC[C@H]1C)O2 | 4.34% [at 11.4 µM] | 
13 | CC(C)(C)COS(=O)OCC(C)(C)C | -1.05% [at 11.4 µM] | 
14 | O=C(O)c1cc(=O)c2c(Cl)cc(Cl)cc2[nH]1 | -3.15% | 
15 | COC(=O)C(Cc1c[nH]c2ccccc12)NC(=O)C(C)C (stereo not given) | -4.41% | 
16 | O=C(c1sc2ccccc2c1Cl)N1CCN(c2ccc(F)cc2)CC1 | -28% | 
17 | Cc1cnc(CNc2ncncc2-c2c(C)noc2C)cn1 | -3.29% | 
18 | O=C(CSc1cccc2cccnc12)OCC(=O)c1ccccc1 | -14% | 
19 | Cc1ccc(C)c(NC(=O)C2CC(O)CN2C(=O)OC(C)(C)C)c1 (stereo not given) | 4.88% | 
20 | O=C(O)c1c(Br)c(Br)c(Br)c(Br)c1C1c2ccc(O)cc2Oc2cc(O)ccc21 | -6.23% [at 11.4 µM] | 
21 | Cc1nc(/N=C(\N)Nc2ccccc2)nc2ccccc12 | -12.1% | 
22 | Cc1ccc(OCC(=O)Nc2ccccc2N2CCOCC2)c(C)c1 | -28.3% | 
23 | CCNC(=S)NNC(=O)c1cc(C2CC2)nc2ccccc12 | -6.71% | 
24 | c1csc(CNc2cc(-c3ccoc3)ncn2)c1 |  | 15.8 µM (active)
25 | Cc1ccc(NC(=O)C2CCN(S(C)(=O)=O)CC2)cc1 | -4.08% | 

Row | SMILES | activity, negative = inhibition | AC50
26 | O=C(N/N=C/C=C/c1ccc([N+](=O)[O-])cc1)c1cccs1 | 14.5% | 
27 | CC(C)Cn1cnc2c(SCc3ccccn3)nc(N)nc21 | 6.1% [at 11.4 µM] | 
28 | COc1ccc(N2C(=O)CSC2c2cccc(F)c2)c(OC)c1 (stereo not given) | 17.9% | 
29 | CCOC(=O)C1=C(N)n2c(s/c(=C/c3ccccc3)c2=O)=C(C(=O)OCC)C1c1ccccc1 (stereo not given) | 5.82% | 
30 | CCCCCSc1nncc(=O)[nH]1 | -0.262% | 
31 | COC(=O)[C@@]1(Cc2ccc(OC)cc2)[C@H]2c3cc(C(=O)N4CCCC4)n(Cc4cc(F)cc5c4OCOC5)c3C[C@H]2CN1C(=O)c1ccccc1 | -3.21% | 
32 | O=C(Nc1ccc(Cl)c(C(F)(F)F)c1)C1CCCN(S(=O)(=O)c2cnc[nH]2)C1 (stereo not given) |  | 3.98 µM (active)
33 | CCCNC(=O)CC(NS(=O)(=O)c1ccc(Cl)cc1)c1ccco1 (stereo not given) |  | 1.41 µM (active)
34 | CC(C)CCNC(=O)Cc1ccccc1[N+](=O)[O-] | -21.8% | 
35 | CCOC(=O)C1(N(CC)CC)Sc2cc(C)ccc2NC1=O (stereo not given) | -10.6% | 
36 | CC1(CCC#N)N=C(SCCC#N)N(c2ccccc2)C1=O (stereo not given) | 14.5% | 
37 | COCCn1c(=O)c(-c2ccc(F)cc2)nc2cncnc21 | -3.99% | 
38 | CN(C)Cc1ccccc1-c1cc(N(C)C)ncn1 |  | 1.26 µM (active)
39 | CCOC(=O)c1cnc2ccc(C)cc2c1Sc1ccccc1C(=O)OC | -21.2% | 
40 | CCC(=O)N1CCN(C(=O)c2ccccc2)CC1 | 2.19% | 
41 | COc1ccc(CC(=S)N2CCOCC2)cc1OC | 0.628% | 
42 | Fc1ccc2nc3[nH]c4ccccc4c3nc2c1 | -11% | 
43 | Cc1ccc(OCCCN2C(=O)C(=O)c3cccc(C)c32)cc1 |  | 14.1 µM (active)
44 | Cc1ccccc1C(=O)Nc1ccc(C(=O)NNC(=O)CCCOc2ccc(Cl)cc2Cl)cc1 | -9.11% | 
45 | CCNc1ncc2nc(-c3ccc(Cl)cc3)c(=O)n(Cc3ccc(F)cc3)c2n1 | -0.819% | 
46 | COc1ccc(NC(=O)CC2C(=O)N(c3cccc(OC)c3)C(=O)N2C2CCCCC2)cc1 (stereo not given) | -8.55% | 
47 | Cc1cccc(NC(=O)c2cc(=O)c3ccccc3o2)n1 | -8.7% | 
48 | Cn1c(C(N)=O)cnc1Sc1ncc(C(F)(F)F)cc1Cl |  | inactive
49 | Cc1ccc(NC(=S)N2CCN(C3CCCCC3)CC2)cc1 |  | 14.1 µM (active)
50 | O=C(NNC(=O)c1cccnc1)Nc1cccc2ccccc12 | -5.2% | 

Row | SMILES | activity, negative = inhibition | AC50
51 | COc1ccc(-n2c(=O)cnc3cnc(N4CCNCC4)nc32)cc1 | 4.72% | 
52 | CC(=O)N1CCC2(CCCN(c3ccccn3)C2)CC1 | -12.1% | 
53 | CC12CC[C@@H]3c4ccc(OP(=O)(O)O)cc4CCC3C1CCC2=O (stereo not given in full) | 0.651% [at 11.4 µM] | 
54 | C/C(CCN1CCc2nc(-c3ccccc3)c(-c3ccccc3)cc2C1)=N\O[C@@H](C)c1cc(-c2c(C)cc(C)cc2C)no1 | 8.64% [at 11.4 µM] | 
55 | Cn1c(O)c(C(C#N)=C2N=c3ccccc3=N2)c2ccccc21 |  | 7.08 µM (active)
56 | CC(=O)NCCNc1nc(-c2ccccc2C)nc2ccccc12 |  | 5.01 µM (active)
57 | CN1CCN(c2ncc3nc(-c4cccs4)c(=O)n(C[C@H]4CCCO4)c3n2)CC1 | -2.95% | 
58 | O=C(c1cnccn1)N1CCC2(CC1)CN(c1cccc(-c3ccccc3)c1)C2 | -1.37% | 
59 | O=c1c[n+](CCCC[n+]2cc(=O)o[nH]2)[nH]o1 | -2.36% [at 11.4 µM] | 
60 | CCOc1cc(/C=N/n2cnnc2)c(Br)cc1O | 0.114% | 
61 | O=C(NCc1ccco1)c1ccc2c(=O)n(-c3ccccc3)c(=S)[nH]c2c1 |  | inactive
62 | CON(C)C(=O)c1nnc2c(n1)[nH]c1ccccc12 | -2.74% [at 11.4 µM] | 
63 | Cc1cc(C)cc(NC(=O)N2CCCC2C(=O)Nc2ccc(-n3cnnn3)c(C)c2)c1 (stereo not given) | 1.05% | 
64 | Nc1nc(SCc2ccc([N+](=O)[O-])cc2)c2ncn([C@@H]3O[C@@H](CO)[C@@H](O)[C@H]3O)c2n1 | -4.44% | 
65 | Cc1cc(C)c2nc3c(c([C@H](O)[C@@H]4CCCCN4)c2c1)CC/C3=C/c1ccc(Cl)cc1 | 0.19% [at 11.4 µM] | 
66 | CC(C)C(=O)Nc1ccc(Sc2ccc(F)cc2)cc1 | -18.6% | 
67 | CNc1ccnc(-c2ccccc2C)n1 | -4.81% | 
68 | Cc1nc(NC(=O)c2ccccc2)sc1-c1csc(Nc2ccc(F)cc2)n1 | -28.9% | 
69 | CC(=O)c1ccc(N2CCC(c3cc(-c4ccc(Cl)cc4)n[nH]3)CC2)c([N+](=O)[O-])c1 | -10.3% | 
70 | CN(C)CCn1c(=O)n(Cc2ccco2)c(=O)c2c3c(sc21)CCCCC3 |  | 1.58 µM (active)
71 | CCc1nc2cc(CC(=O)O)ccc2o1 | 3.13% | 
72 | O=C(O)c1cccc(C(=O)O)c1S(=O)Cc1ccccc1 (stereo not given) | -0.655% [at 11.4 µM] | 
73 | Clc1ccccc1-c1nc(NCc2cccs2)c2ccccc2n1 |  | 12.6 µM (active)
74 | CCOC(=O)/C(C#N)=C1/C=CN(C)C=N1 | 16.9% | 
75 | CCSc1nnc(NC(=O)Cc2ccc(OC)c(OC)c2)s1 | 6.23% | 

Row | SMILES | activity, negative = inhibition | AC50
76 | COC(=O)N1CCC2(CCN(Cc3ccccc3OC)CC2)CC1 |  | 2 µM (active)
77 | CS(=O)(=O)Nc1cccc(-c2nc(Nc3ccncc3)c3ccccc3n2)c1 |  | 20 µM (active)
78 | Oc1ccc(-c2nc(-c3ccc(F)cc3)c(-c3ccncc3)[nH]2)cc1 |  | 5.01 µM (active)
79 | C#CCCCO/N=C1/C[C@@H](O)[C@@H](O)[C@@H]2[C@@H]3C(=O)N(CC)C(=O)[C@H]3CC[C@H]12 | 14.7% [at 11.4 µM] | 
80 | CCCCCCCOC1(c2ccccc2)OC(=O)c2ccccc21 (stereo not given) | -11.7% | 
81 | Fc1ccc(N2CCN(c3ccc4c(C(F)(F)F)cc(C(F)(F)F)nc4n3)CC2)cc1 | -0.372% | 
82 | CCC(=O)NCCNC(=O)c1c(SC)nsc1SC | -20.3% | 
83 | CN(C(=O)CCCOc1ccc2[nH]c(=O)ccc2c1)C1CCCCC1 | -4.66% | 
84 | CSc1nncc(/C(C)=N\Nc2ccccc2)n1 | -6.12% | 
85 | CO[C@@H]1COC(=O)[C@H](C)NC(=O)C/C=C\[C@@H](C)[C@@H](NS(=O)(=O)c2ccc(C)cc2)COC(=O)C/C=C\[C@@H]1C | 5.57% [at 11.4 µM] | 
86 | CC(C)(C)c1ccc(S(=O)(=O)/C=C\C#N)cc1 | -5.04% | 
87 | COc1ccc2c(c1)Cc1sc(NC(=O)c3ccco3)nc1-2 | -9.14% | 
88 | COC(=O)[C@@]1(Cc2ccc(OC)cc2)[C@@H]2C(=CC(=O)[C@H]2CC(=O)C(=O)N(C)C)CN1C(=O)c1ccccc1 | -6.49% | 
89 | CCCC12CN3CC(CCC)(CN(C1)C3C(O)C(O)C(O)CO)C2=O (stereo not given) | -18.7% | 
90 | COc1ccc(OC)c(C(=O)CSc2nnc(Cc3cccs3)n2CCc2ccccc2)c1 |  | 5.62 µM (active)
91 | CCOC(=O)CSc1cc(CS(=O)c2ccc(Cl)cc2)nc(-c2ccccc2)n1 (stereo not given) |  | 14.1 µM (active)
92 | C/C(=N\NC(=O)c1ccccc1C)c1ccc(NC(=O)c2cccs2)cc1 | -5.07% | 
93 | NC(=O)CNC(=O)[C@@H]1CC2(CC(c3ccccc3)=NO2)CN1C(=O)c1ccc(Br)cc1 (stereo not given in full) | -20% | 
94 | O=c1[nH]n(-c2cccc3cccnc23)c(=O)c2ccccc12 | 5.11% | 
95 | CC(C)CN(CC(C)C)S(=O)(=O)N1CCC(C(=O)NCc2ccc(F)cc2)CC1 | -22.9% | 
96 | CCOC(=O)c1cccc(C(=O)OCC)n1 | 16.1% | 
97 | COc1ncc2nc(-c3cc(F)cc(F)c3)c(=O)n(C[C@H]3CCCO3)c2n1 | -6.6% | 
98 | CCOc1ccc(Cc2nc(C)c(CC(=O)N3CCOCC3)c(=O)[nH]2)cc1 | -12.7% | 
99 | Cc1cc(C)nc(NC(=O)c2cccc([N+](=O)[O-])c2C)n1 | -26% | 
100 | CC(C)(C)C(=O)NNC(=O)CCCOc1ccc(Cl)cc1Cl | -11.2% | 
